FMDV inh – High Throughput Screening for Foot and Mouth Disease Virus Antivirals | FMDV antiviral cell-based qHTS | Potency, µM (titrated, usually from 57.9 µM), hits mostly inhibitors | 1.2% of 410,000 active | AID 1159524, 2015; calls by dose curve; tested in HEK293T cells; further: read-out not given here; nearly all actives have a fitted effect of over 45% in size
Sm TGR block – qHTS Assay for the Inhibitors of Schistosoma Mansoni Peroxiredoxins | Potency, µM (doses to about 114 µM), hits mostly inhibitors | purified TGR, DTNB reduction, TNB absorbance 405 nm | 3% of 360,000 active | Schistosoma mansoni thioredoxin glutathione reductase (TGR), Q962Y6; further: nearly all actives have a fitted effect of over 60% in size
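First, TGR (20 nM dispensed) and NADPH were mixed with compound. Second, a 15 min room-temperature incubation followed. Third, further NADPH and then DTNB were added to start the reaction. Finally, TNB absorbance was monitored kinetically.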
HCV inhibitor – qHTS Assay for Inhibitors of Hepatitis C Virus (HCV) | Huh7.5.1 HCVcc-Cre infection, luciferase reporter, 44 h | Potency, µM (titrated, usually from 41.8 µM), actives largely listed as inhibitors | 3.4% of 340,000 active
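Luciferase read-out (15 sec integration) after a 15 min room-temperature substrate step quantifies HCVcc-Cre infection. Cells, 1,000 per well, had compound added 4 h post-plating, then virus at ~0.5 moi, and were cultured 44 h.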
MARV entry inh – qHTS for inhibitors of binding or entry into cells for Marburg Virus. Marburg virus pseudotyped entry inhibition, cell reporter. Potency, µM (highest dose often 37.8 µM), hits mostly inhibitors. 1.8% of 300,000 active; calls by dose curve; tested in HEK293 cells
Lassa entry inh – qHTS for Inhibitors of binding or entry into cells for Lassa Virus | Lassa virus pseudotype entry inhibition, cell reporter | Potency, µM (top dose mostly 37.9 µM), actives largely listed as inhibitors | 1.2% of 300,000 active | AID 540256, 2011; calls by dose curve; tested in HEK293 cells; further: nearly all actives have a fitted effect of over 50% in size
RE007 growth inh – qHTS Assay for Inhibitors of the HIV-1 protein Vpr. S. pombe RE007 Vpr strain, BacTiter-Glo ATP luminescence, 24 h. AID 651644, 2012. 0.21% of 360,000 active. Potency, µM (titrated, usually from 92.2 µM), most hits filed as inhibitors; active means well fitted falling curve with a large enough effect; inconclusive means small, poorly fitted or top-dose-only effect; inactive means no such curve, though single readings can be large or run the other way; further: nearly all actives have a fitted effect of over 50% in size
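Fission yeast RE007 carrying one integrated HIV-1 vpr copy, seeded at OD 0.01 in PMG+AL medium with 23 nL pinned compound. Grown 24 h at 30 degrees; viability read by BacTiter-Glo luminescence after 5 min.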
Hits are given with their value; [ ] = dose if it differs, or a comment. Sampled rows, rich in hits. Any-hit rate of the full collection: about 7.2%. Unless noted, the call rests on the fitted dose curve; in most records, active means well fitted curve in the direction sought with a large enough effect; inconclusive means small, poorly fitted or top-dose-only effect, or another doubt; inactive means no such curve, though single readings can be large; an effect the other way counts as inactive or inconclusive.

How did Cc1cc(Cl)c(OCCCCNC(C)(C)C)c(Br)c1 do in these assays?
Sm TGR block: inactive; HCV inhibitor: 10µM; MARV entry inh: inconclusive; Lassa entry inh: inconclusive

Results for COc1ccc(N2CC(NC(=O)c3ccc(S(=O)(=O)N4CCCC4)cc3)CC2=O)cc1 (stereo unspecified) ?
FMDV inh: inactive; Sm TGR block: inactive; Lassa entry inh: inactive

What do the screens show for `COc1ccc(OC)c(CCNC(=O)C(C)n2nc(C)c3c(C)n(-c4ccccc4)nc3c2=O)c1` (stereo unspecified)?
FMDV inh: inactive; Sm TGR block: inactive; HCV inhibitor: inconclusive; MARV entry inh: inconclusive; Lassa entry inh: inactive; RE007 growth inh: inactive

Results for COC(=O)c1ccccc1NC(=O)/C=C/c1cc(OC)c(OC)c(OC)c1 ?
FMDV inh: inconclusive; Sm TGR block: inactive; HCV inhibitor: 5µM; MARV entry inh: inconclusive; Lassa entry inh: inconclusive; RE007 growth inh: inactive

How did COc1ccccc1NS(=O)(=O)c1ccc2oc(SC)nc2c1 do in these assays?
FMDV inh: inactive; Sm TGR block: inactive; HCV inhibitor: inconclusive; MARV entry inh: inactive; Lassa entry inh: inactive; RE007 growth inh: inactive

Results for O=C(NCCC1=CCCCC1)c1ccc2c(c1)N(Cc1ccc(Cl)cc1)C(=O)c1ccccc1S2(=O)=O ?
FMDV inh: inactive; Sm TGR block: inactive; MARV entry inh: 11µM; Lassa entry inh: inconclusive

Results for CCC(Oc1ccccc1F)C(=O)N1CCC(c2nc3ccccc3s2)CC1 (stereo unspecified) ?
FMDV inh: 25µM; Sm TGR block: inactive; MARV entry inh: inconclusive; Lassa entry inh: inactive

How did CCc1nnc(NC(=O)CSc2ccc(-c3ccco3)nn2)s1 do in these assays?
FMDV inh: inactive; Sm TGR block: 7.08µM; HCV inhibitor: inactive; MARV entry inh: inconclusive; Lassa entry inh: inactive; RE007 growth inh: inactive

How did CCN(CC)CCCn1c(=S)[nH]c2ccc(Cl)cc2c1=O do in these assays?
FMDV inh: inactive; Sm TGR block: inactive; HCV inhibitor: inconclusive; MARV entry inh: inactive; Lassa entry inh: inactive; RE007 growth inh: inactive

Results for c1ccc(-c2noc(-c3ccccc3-c3ccccc3)n2)cc1 ?
FMDV inh: inactive; Sm TGR block: inactive; HCV inhibitor: inactive; MARV entry inh: inactive; Lassa entry inh: inactive; RE007 growth inh: inactive

How did CC1CCCCN1c1c(S(=O)(=O)c2ccc(Cl)cc2)cnc2ccccc12 (stereo unspecified) do in these assays?
FMDV inh: inconclusive; Sm TGR block: inactive; MARV entry inh: inactive

What do the screens show for `Cc1nnc(NC(=O)CSc2ccc(-c3ccco3)nn2)s1`?
FMDV inh: inactive; Sm TGR block: 14.1µM; HCV inhibitor: inactive; MARV entry inh: inconclusive; Lassa entry inh: inactive; RE007 growth inh: inactive

What do the screens show for `Cc1sc(NC(=O)c2ccco2)c(C(c2ccc(F)cc2)N2CCN(C)CC2)c1C` (stereo unspecified)?
FMDV inh: inactive; Sm TGR block: inconclusive; HCV inhibitor: inactive; MARV entry inh: 6.3µM; Lassa entry inh: inconclusive; RE007 growth inh: inactive

How did COC(=O)c1c(C)cc(O)c(C=O)c1O do in these assays?
FMDV inh: inactive; HCV inhibitor: inactive; RE007 growth inh: inconclusive

What do the screens show for `COc1ccccc1NS(=O)(=O)c1ccc2oc(SCc3ccc(F)cc3)nc2c1`?
FMDV inh: inconclusive; Sm TGR block: inactive; HCV inhibitor: 35µM; MARV entry inh: inconclusive; Lassa entry inh: inconclusive; RE007 growth inh: inactive

What do the screens show for `COc1ccc(/C=C/C(=O)Nc2ccc(-n3nncc3-c3ccccc3)cc2)cc1OC`?
FMDV inh: inactive; Sm TGR block: inactive; HCV inhibitor: 13µM; MARV entry inh: inconclusive; Lassa entry inh: inconclusive; RE007 growth inh: inactive

How did COc1ccc(CCNC(=O)c2c([S-])n(-c3ccc(C)cc3)c3cccc[n+]23)cc1 do in these assays?
FMDV inh: inactive; Sm TGR block: inactive; HCV inhibitor: 11.2µM; MARV entry inh: inconclusive; Lassa entry inh: inconclusive; RE007 growth inh: inactive

Results for Cc1ccc(C(=O)NCc2ccco2)cc1S(=O)(=O)N1CCCC1 ?
FMDV inh: inactive; Sm TGR block: 40µM; HCV inhibitor: inactive; MARV entry inh: inactive; Lassa entry inh: inconclusive; RE007 growth inh: inactive

How did COc1cc(/C=N/NS(=O)(=O)c2ccc3ccccc3c2)ccc1OCc1ccc(C(=O)O)cc1 do in these assays?
FMDV inh: inactive; Sm TGR block: inactive; HCV inhibitor: inactive; MARV entry inh: 0.891µM; Lassa entry inh: inconclusive; RE007 growth inh: inactive

Results for CCNc1nc(NC(C)C)nc(N(C#N)C(C)C(=O)N(C)C)n1 (stereo unspecified) ?
FMDV inh: inactive; Sm TGR block: inactive; HCV inhibitor: inactive; MARV entry inh: inactive; Lassa entry inh: inconclusive; RE007 growth inh: inactive

How did Cn1c(=O)c2c(ncn2Cc2cccc(Cl)c2)n(C)c1=O do in these assays?
Sm TGR block: inactive; HCV inhibitor: 11.2µM; MARV entry inh: inconclusive; Lassa entry inh: inactive; RE007 growth inh: inactive

Results for Cn1nc(C(C)(C)C)c([N+](=O)[O-])c1C(=O)Nc1ccc(Br)cc1 ?
FMDV inh: inconclusive; Sm TGR block: inactive; HCV inhibitor: 13µM; RE007 growth inh: inactive

What do the screens show for `C=CCOc1ccccc1CN1CCC(C(=O)Nc2cccc(-c3ccn[nH]3)c2)CC1`?
FMDV inh: inactive; Sm TGR block: inactive; HCV inhibitor: inconclusive; RE007 growth inh: inactive

What do the screens show for `CN1CCN2c3ccccc3Cc3ccccc3C2C1` (stereo unspecified)?
FMDV inh: inactive; Sm TGR block: inactive; HCV inhibitor: inactive[8.37 µM]; MARV entry inh: 5.62µM; Lassa entry inh: inconclusive; RE007 growth inh: inactive[18.4 µM]

How did CCCNC(=O)C(C)n1nc(C)c2c(C)n(-c3ccccc3)nc2c1=O (stereo unspecified) do in these assays?
FMDV inh: inactive; Sm TGR block: inactive; Lassa entry inh: inactive

Results for Cc1ccc2nc(-c3ccccc3F)c(Nc3ccc(Cl)cc3)n2c1 ?
FMDV inh: inactive; Sm TGR block: inactive; MARV entry inh: inactive; Lassa entry inh: inactive

How did CC(=O)/C=C/c1ccc2ccccc2n1 do in these assays?
FMDV inh: inconclusive; Sm TGR block: 89.1µM; HCV inhibitor: inconclusive; MARV entry inh: inconclusive; Lassa entry inh: inconclusive; RE007 growth inh: 25.1µM

What do the screens show for `CC(C)c1cccc(-c2csc(C(O)c3ccc(F)c(F)c3)n2)c1` (stereo unspecified)?
FMDV inh: inactive; RE007 growth inh: 39.8µM

Results for COc1ccc(OC)c(CCNC(=O)C(C)n2nc(C)c3c(C)n(-c4ccc(C)cc4)nc3c2=O)c1 (stereo unspecified) ?
FMDV inh: 3.5µM; Sm TGR block: inactive; HCV inhibitor: 2.8µM; Lassa entry inh: inactive; RE007 growth inh: inactive

Results for O=C(Nc1cccc(F)c1)[C@@H](c1ccccc1)N1Cc2ccccc2C1=O ?
FMDV inh: inactive; Sm TGR block: inactive; MARV entry inh: inactive; Lassa entry inh: inactive

Assay outcomes from PubChem.
